From PubChem BioAssay AID1159580 (chemical genetic matrix, 2015)
The whole screen tested about 5,500 compounds, of which about 2,000 (36%) were called active. About 18% were inconclusive and are not listed. Rule as the data show it: active = normalized growth mostly below about 0.91 (no sharp cut-off); inconclusive = no clear call, values can overlap the other calls; inactive = mostly above about 0.92. The list shows a part of the results.

Assay: chemical genetic growth profiling, strain panel (AID 1159580);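 also: tested at 20 µM; growth read once vehicle control cultures reached saturation at 30 °C; 1 = growth at the plate median or of vehicle wells; lower values mean less growth of the strain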
Conditions: growth OD

Measured: normalized growth

CC(=O)[O][Hg][c]1ccccc1
active: S. cerevisiae deletion strains, locus YJR066W, strain TOR1, active compounds read low 0.00688 | S. cerevisiae deletion strains, locus YJR075W, strain HOC1, active compounds read low 0.0645 | S. cerevisiae deletion strains, locus YKL009W, strain mrt4, active compounds read low 0.0761 | S. cerevisiae deletion strains, locus YKL068W, active compounds read low 0.0552 | S. cerevisiae deletion strains, locus YKL085W, strain MDH1 (second series), active compounds read low 0.0536 | S. cerevisiae deletion strains, locus YKL085W, strain MDH1, active compounds read low 0.0536 | S. cerevisiae deletion strains, locus YKL160W, strain elf1, active compounds read low 0.0629 | S. cerevisiae deletion strains, locus YKL190W, strain CNB1, active compounds read low 0.0488 | S. cerevisiae deletion strains, locus YKR001C, strain vps1, active compounds read low 0.0636 | S. cerevisiae deletion strains, locus YKR026C, strain gcn3, active compounds read low 0.0658 | S. cerevisiae deletion strains, locus YKR091W, strain srl3, active compounds read low 0.0596 | S. cerevisiae deletion strains, locus YLL001W, strain dnm1, active compounds read low 0.0611 | S. cerevisiae deletion strains, locus YLL026W, active compounds read low 0.0582 | S. cerevisiae deletion strains, locus YLL041C, strain sdh2, active compounds read low 0.0595 | S. cerevisiae deletion strains, locus YLR027C, strain aat2, active compounds read low 0.0573 | S. cerevisiae deletion strains, locus YLR039C, strain RIC1, active compounds read low 0.0904 | S. cerevisiae deletion strains, locus YLR058C, strain SHM2, active compounds read low 0.0508 | S. cerevisiae deletion strains, locus YLR102C, strain apc9, active compounds read low 0.0618 | S. cerevisiae deletion strains, locus YLR113W, strain HOG1, active compounds read low 0.158 | S. cerevisiae deletion strains, locus YLR221C, strain rsa3, active compounds read low 0.0629 | S. cerevisiae deletion strains, locus YLR258W, strain gsy2, active compounds read low 0.0604 | S. cerevisiae deletion strains, locus YLR262C, strain YPT6 (second series), active compounds read low 0.0742 | S. cerevisiae deletion strains, locus YLR262C, strain YPT6, active compounds read low 0.103 | S. cerevisiae deletion strains, locus YLR268W, strain sec22, active compounds read low 0.0681 | S. cerevisiae deletion strains, locus YLR320W, strain mms22, active compounds read low 0.0826 | S. cerevisiae deletion strains, locus YLR330W, strain CHS5, active compounds read low 0.0544 | S. cerevisiae deletion strains, locus YLR342W, strain FKS1 (second series), active compounds read low 0.0755 | S. cerevisiae deletion strains, locus YLR342W, strain FKS1, active compounds read low 0.0633 | S. cerevisiae deletion strains, locus YLR357W, strain rsc2, active compounds read low 0.127 | S. cerevisiae deletion strains, locus YLR370C, strain arc18, active compounds read low 0.0626 | S. cerevisiae deletion strains, locus YLR371W, strain rom2, active compounds read low 0.0637 | S. cerevisiae deletion strains, locus YLR384C, strain iki3, active compounds read low 0.0624 | S. cerevisiae deletion strains, locus YLR418C, strain cdc73, active compounds read low 0.0951 | S. cerevisiae deletion strains, locus YML016C, strain PPZ1, active compounds read low 0.0524 | S. cerevisiae deletion strains, locus YML032C, strain rad52, active compounds read low 0.0836 | S. cerevisiae deletion strains, locus YML120C, strain ndi1, active compounds read low 0.0619 | S. cerevisiae deletion strains, locus YML124C, strain tub3, active compounds read low 0.0593 | S. cerevisiae deletion strains, locus YMR058W, strain fet3, active compounds read low 0.0602 | S. cerevisiae deletion strains, locus YMR078C, strain ctf18, active compounds read low 0.0736 | S. cerevisiae deletion strains, locus YMR125W, strain sto1, active compounds read low 0.0779 | S. cerevisiae deletion strains, locus YMR129W, active compounds read low 0.0611 | S. cerevisiae deletion strains, locus YMR205C, strain PFK2, active compounds read low 0.0858 | S. cerevisiae deletion strains, locus YMR223W, strain ubp8, active compounds read low 0.0679 | S. cerevisiae deletion strains, locus YMR231W, strain pep5, active compounds read low 0.0683 | S. cerevisiae deletion strains, locus YMR263W, strain SAP30, active compounds read low 0.0622 | S. cerevisiae deletion strains, locus YMR307W, strain GAS1, active compounds read low 0.119 | S. cerevisiae deletion strains, locus YNL067W, strain RPL9B, active compounds read low 0.0529 | S. cerevisiae deletion strains, locus YNL071W, strain lat1, active compounds read low 0.0614 | S. cerevisiae deletion strains, locus YNL128W, strain TEP1, active compounds read low 0.0633 | S. cerevisiae deletion strains, locus YNL153C, strain GIM3, active compounds read low 0.0495 | S. cerevisiae deletion strains, locus YNL183C, strain NPR1, active compounds read low -0.000716 | S. cerevisiae deletion strains, locus YNL209W, strain ssb2, active compounds read low 0.0586 | S. cerevisiae deletion strains, locus YNL233W, strain BNI4, active compounds read low 0.0544 | S. cerevisiae deletion strains, locus YNL248C, strain rpa49, active compounds read low 0.0785 | S. cerevisiae deletion strains, locus YNL250W, strain rad50, active compounds read low 0.0635 | S. cerevisiae deletion strains, locus YNL271C, strain bni1, active compounds read low 0.0615 | S. cerevisiae deletion strains, locus YNL298W, strain CLA4, active compounds read low 0.0614 | S. cerevisiae deletion strains, locus YNL307C, strain MCK1, active compounds read low 0.0689 | S. cerevisiae deletion strains, locus YNL322C, strain KRE1 (second series), active compounds read low 0.0671 | S. cerevisiae deletion strains, locus YNL322C, strain KRE1, active compounds read low 0.0528 | S. cerevisiae deletion strains, locus YNR049C, strain mso1, active compounds read low 0.0595 | S. cerevisiae deletion strains, locus YNR052C, strain pop2, active compounds read low 0.0629 | S. cerevisiae deletion strains, locus YOL006C, strain TOP1, active compounds read low 0.102 | S. cerevisiae deletion strains, locus YOL147C, strain pex11, active compounds read low 0.058 | S. cerevisiae deletion strains, locus YOR001W, strain rrp6, active compounds read low 0.0684 | S. cerevisiae deletion strains, locus YOR061W, strain CKA2, active compounds read low 0.0465 | S. cerevisiae deletion strains, locus YOR069W, strain VPS5, active compounds read low 0.0482 | S. cerevisiae deletion strains, locus YOR070C, strain gyp1, active compounds read low 0.0606 | S. cerevisiae deletion strains, locus YOR080W, strain dia2, active compounds read low 0.0661 | S. cerevisiae deletion strains, locus YOR083W, strain WHI5, active compounds read low 0.0628 | S. cerevisiae deletion strains, locus YOR106W, strain vam3, active compounds read low 0.0631 | S. cerevisiae deletion strains, locus YOR136W, strain idh2, active compounds read low 0.0713 | S. cerevisiae deletion strains, locus YOR144C, strain elg1, active compounds read low 0.0581 | S. cerevisiae deletion strains, locus YOR184W, strain ser1, active compounds read low 0.073 | S. cerevisiae deletion strains, locus YOR231W, strain MKK1, active compounds read low 0.132 | S. cerevisiae deletion strains, locus YOR265W, strain rbl2, active compounds read low 0.0563 | S. cerevisiae deletion strains, locus YOR270C, strain vph1, active compounds read low 0.0933 | S. cerevisiae deletion strains, locus YOR290C, strain snf2, active compounds read low 0.0699 | S. cerevisiae deletion strains, locus YOR316C, strain cot1, active compounds read low 0.0597 | S. cerevisiae deletion strains, locus YPL051W, strain arl3, active compounds read low 0.063 | S. cerevisiae deletion strains, locus YPL055C, strain LGE1, active compounds read low 0.076 | S. cerevisiae deletion strains, locus YPL078C, strain atp4, active compounds read low 0.0655 | S. cerevisiae deletion strains, locus YPL106C, strain sse1, active compounds read low 0.1 | S. cerevisiae deletion strains, locus YPL240C, strain hsp82, active compounds read low 0.0559 | S. cerevisiae deletion strains, locus YPL241C, strain CIN2, active compounds read low 0.0515 | S. cerevisiae deletion strains, locus YPL256C, strain CLN2, active compounds read low 0.132 | S. cerevisiae deletion strains, locus YPR119W, strain clb2, active compounds read low 0.0616 | S. cerevisiae deletion strains, locus YPR141C, strain kar3, active compounds read low 0.0673 | S. cerevisiae deletion strains, locus YPR163C, strain tif3, active compounds read low 0.0707 | S. cerevisiae deletion strains, locus YPR167C, strain met16, active compounds read low 0.0616 | S. cerevisiae deletion strains, strain wtn01, active compounds read low 0.0633 | S. cerevisiae strains, strain wild type, active compounds read low 0.0493
